Test results published in PubChem BioAssay.

tested on: not listed separately; test: anti-His antibody binders, primary screen, artefact control for SMM control protein annotation, biochemical, small-molecule microarray, 635 nm fluorescence (AID 1128); conditions: anti-His Alexa647 antibody binding, higher = more signal;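 further: score merges feature fluorescence with signal-to-noise for each printed compound spot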

Row | SMILES | composite z-score
1 | CCCCCN1CC=CC23O[C@@H]4/C=C\CCCOC(=O)C4[C@H]2C(=O)N(CCO)[C@@H]3C1=O (stereo partly specified) | 2.49
2 | CN1C2C=C(c3ccc(CO)cc3)C(C3C(=O)N(C(N)=O)C(=O)C32)C1C1CC1 (stereo unspecified) | 0.573
3 | Cc1ccc(S(=O)(=O)N2[C@@H](c3ccccc3)C(C(=O)O)=C[C@H]2C(C)(C)C)cc1 | 1.43
4 | C=C(C(=O)CC[C@@H](OC(=O)c1ccccc1-c1ccccc1C(=O)O)c1ccc(CO)o1)C(C)C | 0.546
5 | COC(=O)[C@@]1(Cc2ccc(F)cc2)[C@@H]2C(=CC(=O)[C@H]2CC(=O)C(=O)N2CCCC2)CN1C(=O)c1ccccc1 | 0.323
6 | COC(=O)C(CC#Cc1ccc2c(c1)[C@]1(C(=O)N2)[C@H](C(=O)N2CCCCCCC2)[C@H]2C(=O)O[C@H](c3ccccc3)[C@H](c3ccccc3)N2[C@@H]1c1ccc(OCCO)cc1)C(=O)OC | 3.39
7 | C=CC[C@H](OC(=O)Nc1ccc(SC)cc1)c1ccc(O)c(F)c1 | 0.434
8 | Cc1cccc([C@H]2C[C@H]3C(Br)=C[C@@]2(CO)C(=O)[C@]32CO2)c1 | 0.338
9 | C=C(CCCC)C(=O)CC[C@H](OC(=O)c1ccccc1-c1ccccc1C(=O)O)c1cccc(OCCO)c1 | -0.413

tested on: Human papillomavirus type 1a E7 protein (residues 1-88); test: HPV1a E7 small-molecule binders, primary screen, biochemical, small-molecule microarray, residues 1-88, 635 nm (AID 1129); conditions: small-molecule microarray binding, fluorescence 635 nm; higher = more signal

Row | SMILES | composite z-score
10 | CCOC(=O)C1=CC[C@@H](c2ccccc2)N(S(=O)(=O)c2ccc(C)cc2)[C@@H]1C#N | 1.15
11 | C=CCN1C(=O)[C@]2(O[C@H](CCO)[C@@H]([Si](C)(C)c3ccc(OC)cc3)[C@@H]2C)c2cc(N3C(=O)c4ccccc4Oc4ccccc43)ccc21 | 1.14
12 | C=CCOC(=O)[C@H]1[C@@H]2C(=O)O[C@@H](c3ccccc3)[C@@H](c3ccccc3)N2[C@@H](c2ccc(OCCOC(=O)[C@H]3C[C@H]4C(=O)NCC(=O)N4[C@H]3c3ccc(O)cc3)cc2)[C@]12C(=O)Nc1ccccc12 | 1.22
13 | C=CCOC(=O)[C@H]1[C@@H]2C(=O)O[C@@H](c3ccccc3)[C@@H](c3ccccc3)N2[C@@H](c2ccc(OCCOC(=O)[C@@H]3C[C@@H]4C(=O)N[C@@H](Cc5ccccc5)C(=O)N4[C@@H]3c3ccc(O)cc3)cc2)[C@]12C(=O)Nc1ccc(I)cc12 | 1.15
14 | CC(C)[Si](C#Cc1ccccc1)(O[C@H](c1ccccc1)c1cn(Cc2ccccc2)nn1)C(C)C | 1.11
15 | O=C(NCCN1CCOCC1)[C@@H]1c2ccccc2C(=O)N(CC23CC4CC(CC(C4)C2)C3)[C@H]1c1ccc(CO)cc1 | 1.25
16 | O=C1O[C@@H](c2ccccc2)[C@@H](c2ccccc2)N2[C@@H](c3ccccc3OCCO)[C@]3(C(=O)Nc4ccc(C#CC5(O)CCCCCC5)cc43)[C@@H](C(=O)N3CCCCCCC3)[C@H]12 | 1.27
17 | CCOC(=O)C[C@H]1[C@H](OC(=O)c2ccc(-c3ccccc3)cc2)[C@@H](NC(=O)C2CCCCC2)c2cc(OCCCO)ccc2N1C(=O)Cc1ccc(OC)cc1 | 0.365
18 | C=CCC(OC(C)=O)[C@@H]1[C@@H](N(Cc2cccc3ccccc23)C(=O)c2ccc(C)cc2)c2cc(OCCCO)ccc2N1C(=O)Cc1ccc2ccccc2c1 (stereo partly specified) | -0.0179
19 | COC(=O)C1(CC(C)C)C=C2C(=C(C)C(=O)C2C)CN1 (stereo unspecified) | 0.098
20 | COC(=O)[C@@]1(Cc2ccc(F)cc2)[C@H]2c3cc(C(=O)N4CCCC4)n(C[C@H](O)CO)c3C[C@H]2CN1C(=O)c1ccccc1 | 1.09
21 | COC(=O)C(CC#Cc1ccc2c(c1)[C@]1(C(=O)N2)[C@H](C(=O)NC[C@H](O)c2ccccc2)[C@H]2C(=O)O[C@H](c3ccccc3)[C@H](c3ccccc3)N2[C@@H]1c1ccc(O)cc1)C(=O)OC | -0.0341
22 | CC(C)c1ccc(NN2C(C(O)C3CCCCC3)C=CC3C(=O)N(c4ccccc4)C(=O)C32)cc1 (stereo unspecified) | 1.21
23 | CN(C)C(=O)[C@]1(CCS(=O)(=O)c2ccccc2)N=C(c2ccc(OCCCO)cc2)O[C@@H]1c1ccccc1CN=[N+]=[N-] | 1.26
24 | COc1ccc(C(=O)Nc2cccc(CN3C(=O)[C@]4(O[C@H](CC(=O)N(CCO)Cc5ccccc5)[C@@H]([Si](C)(C)c5ccc(OC)cc5)[C@@H]4C)c4ccccc43)c2)cc1 | 1.07
25 | C=CCNC(=O)[C@@H]1[C@H]2C(=O)O[C@H](c3ccccc3)[C@H](c3ccccc3)N2[C@H](c2ccc(O)cc2)[C@@]12C(=O)N(C(=O)OCCOC)c1ccc(C#CCC(C(=O)OC)C(=O)OC)cc12 | 1.19
26 | C=CCNC(=O)[C@H]1[C@@H]2C(=O)O[C@@H](c3ccccc3)[C@@H](c3ccccc3)N2[C@@H](c2ccc(OCCO)cc2)[C@]12C(=O)N(C(=O)OCCOC)c1ccc(C#CCNC(N)=O)cc12 | 1.15
